From the supplement of paper PMC10849652
About 7,900 targets were measured; listed, in parts, are those with a hit and a random draw of the rest. About 0.6% of all pairs of compound and target were hits. Values without a mark were called inactive.

Legend:
Test in all cases: log2 fold change, soluble protein after heating vs DMSO (PISA); higher = thermal stabilisation; K562 cells, 10 uM, 30 min; active = over 0.2 and 3.5 SD of the protein, either way, in both replicates (recomputed)
[1] = compound: CC[C@@H]1C(=O)N(C)c2cnc(Nc3ccc(C(=O)NC4CCN(C)CC4)cc3OC)nc2N1C1CCCC1
Summary of the method: (§1)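 Aliquots of K562 cells (2×10^6 cells/mL) treated with 10 μM compound for 30 min were heated for 3 min over 48°C-58°C. After pooling and extraction in PBS with 0.5% NP-40 at 4°C, soluble protein from a 21,000xg, 90 min spin was quantified by TMTpro 16plex LC-MS/MS with channel sums equalised. Thermal stability is expressed against control samples, from duplicates, as a log2 fold change.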

volasertib = compound: CC[C@@H]1C(=O)N(C)c2cnc(Nc3ccc(C(=O)N[C@H]4CC[C@H](N5CCN(CC6CC6)CC5)CC4)cc3OC)nc2N1C(C)C [volasertib]
Summary of the method: as §1

[2] = compound: CC[C@H](C)N1C=C(C2=C(C=C(C=C21)C3=CN=C(C=C3)N4CCNCC4)C(=O)NCC5=C(C=C(NC5=O)C)C)C
Summary of the method: as §1

epoxomicin = compound: CC[C@H](C)[C@@H](C(=O)N[C@@H]([C@@H](C)O)C(=O)N[C@@H](CC(C)C)C(=O)[C@]1(CO1)C)NC(=O)[C@H]([C@@H](C)CC)N(C)C(=O)C [epoxomicin]
Summary of the method: as §1

[3] = compound: CCn1c(C(=O)N(C2CC2)C2CC2)cc2c3c(ncn3C)c(Nc3cc(C)n(C)n3)nc21
Summary of the method: as §1

[4] = compound: CCn1cc(-c2ccnc3[nH]c(-c4cccc(CN(C)C)c4)cc23)c(-c2ccc(NC(=O)N(C)C)cc2)n1
Summary of the method: as §1

[5] = compound: CN(C)CC(=O)Nc1ccc2[nH]c(=O)c3ccccc3c2c1
Summary of the method: as §1

rosiglitazone = compound: CN(CCOC1=CC=C(C=C1)C[C@H]2C(=O)NC(=O)S2)C3=CC=CC=N3 (racemic) [rosiglitazone]
Summary of the method: as §1

[6] = compound: CN1C2=C(C3=C1C(=O)N(N=C3)CC4=CC(=CC=C4)N)SC(=C2)S(=O)C
Summary of the method: as §1

[7] = compound: CN1CCC(CNc2ccc3ncc(-c4cccc(OC(F)(F)F)c4)n3n2)CC1
Summary of the method: as §1

saracatinib = compound: CN1CCN(CCOc2cc(OC3CCOCC3)c3c(Nc4c(Cl)ccc5c4OCO5)ncnc3c2)CC1 [saracatinib]
Summary of the method: as §1

sotrastaurin = compound: CN1CCN(c2nc(C3=C(c4c[nH]c5ccccc45)C(=O)NC3=O)c3ccccc3n2)CC1 [sotrastaurin]
Summary of the method: as §1

alvocidib = compound: CN1CC[C@H](c2c(O)cc(O)c3c(=O)cc(-c4ccccc4Cl)oc23)[C@H](O)C1 [alvocidib]
Summary of the method: as §1

Tubastatin A = compound: CN1CCc2c(c3ccccc3n2Cc2ccc(C(=O)NO)cc2)C1 [Tubastatin A]
Summary of the method: as §1

[8] = compound: CNC(=O)C1=CC=CC=C1NC2=NC(=NC=C2Cl)NC3=C(C=C(C=C3)N4CCOCC4)OC
Summary of the method: as §1

defactinib = compound: CNC(=O)c1ccc(Nc2ncc(C(F)(F)F)c(NCc3nccnc3N(C)S(C)(=O)=O)n2)cc1 [defactinib]
Summary of the method: as §1

rucaparib = compound: CNCc1ccc(-c2[nH]c3cc(F)cc4c3c2CCNC4=O)cc1 [rucaparib]
Summary of the method: as §1

[9] = compound: CNc1nc(-c2ccc3c(N)n[nH]c3c2)cc(N2C[C@@H](C(=O)NC3CCCCC3)CC[C@H]2C)n1
Summary of the method: as §1

encorafenib = compound: COC(=O)N[C@@H](C)CNc1nccc(-c2cn(C(C)C)nc2-c2cc(Cl)cc(NS(C)(=O)=O)c2F)n1 [encorafenib]
Summary of the method: as §1

[10] = compound: COC(=O)[C@H](CCSC)NC(=O)C1=C(C=C(C=C1)NC[C@H](CS)N)C2=CC=CC=C2
Summary of the method: as §1

Sequence of UniProt Q9Y2A7 (Q9Y2A7 whole entry, looked up): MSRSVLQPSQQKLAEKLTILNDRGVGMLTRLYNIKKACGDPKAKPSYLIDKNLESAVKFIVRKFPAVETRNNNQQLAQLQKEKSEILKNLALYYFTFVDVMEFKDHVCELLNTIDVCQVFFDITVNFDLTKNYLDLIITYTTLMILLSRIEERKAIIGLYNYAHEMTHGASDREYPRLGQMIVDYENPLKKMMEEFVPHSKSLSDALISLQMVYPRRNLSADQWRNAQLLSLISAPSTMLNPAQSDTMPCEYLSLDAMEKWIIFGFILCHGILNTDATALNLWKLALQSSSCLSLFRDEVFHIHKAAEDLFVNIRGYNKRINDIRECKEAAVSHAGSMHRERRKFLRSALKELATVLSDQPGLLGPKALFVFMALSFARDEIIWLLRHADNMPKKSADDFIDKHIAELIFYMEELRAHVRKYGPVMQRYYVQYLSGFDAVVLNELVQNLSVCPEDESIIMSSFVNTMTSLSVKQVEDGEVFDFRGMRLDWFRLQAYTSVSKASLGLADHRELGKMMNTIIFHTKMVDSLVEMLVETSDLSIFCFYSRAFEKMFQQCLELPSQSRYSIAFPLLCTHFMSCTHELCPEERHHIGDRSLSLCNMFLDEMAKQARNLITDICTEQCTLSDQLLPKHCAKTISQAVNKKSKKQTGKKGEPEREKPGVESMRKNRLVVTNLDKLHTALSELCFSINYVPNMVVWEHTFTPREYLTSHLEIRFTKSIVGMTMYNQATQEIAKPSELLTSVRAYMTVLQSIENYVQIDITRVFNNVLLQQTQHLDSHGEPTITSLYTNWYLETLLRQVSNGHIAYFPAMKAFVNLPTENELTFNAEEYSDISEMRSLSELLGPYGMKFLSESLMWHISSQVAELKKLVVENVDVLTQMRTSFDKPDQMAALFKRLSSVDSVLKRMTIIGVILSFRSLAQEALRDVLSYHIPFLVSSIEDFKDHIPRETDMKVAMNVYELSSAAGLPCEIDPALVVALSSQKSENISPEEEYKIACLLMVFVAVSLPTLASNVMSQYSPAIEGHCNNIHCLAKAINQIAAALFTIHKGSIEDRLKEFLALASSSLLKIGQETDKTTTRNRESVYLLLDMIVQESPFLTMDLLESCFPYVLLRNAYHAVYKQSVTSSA
Sequence of UniProt Q8N543 (Q8N543 whole entry, looked up): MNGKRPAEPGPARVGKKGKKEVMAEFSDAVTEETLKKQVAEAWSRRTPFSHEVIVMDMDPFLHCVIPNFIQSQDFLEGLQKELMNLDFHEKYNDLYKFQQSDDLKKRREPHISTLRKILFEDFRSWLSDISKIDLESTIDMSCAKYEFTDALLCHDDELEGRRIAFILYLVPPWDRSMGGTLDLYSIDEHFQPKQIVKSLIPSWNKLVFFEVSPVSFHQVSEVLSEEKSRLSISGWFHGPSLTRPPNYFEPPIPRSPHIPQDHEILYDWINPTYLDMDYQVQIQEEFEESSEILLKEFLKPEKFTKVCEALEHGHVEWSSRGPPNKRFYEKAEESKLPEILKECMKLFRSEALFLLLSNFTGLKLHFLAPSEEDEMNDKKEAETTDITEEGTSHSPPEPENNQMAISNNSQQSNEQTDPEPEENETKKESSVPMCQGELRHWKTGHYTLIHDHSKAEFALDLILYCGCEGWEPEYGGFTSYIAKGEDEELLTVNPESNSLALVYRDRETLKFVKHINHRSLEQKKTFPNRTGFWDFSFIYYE
Sequence of UniProt Q9BRA0 (Q9BRA0 whole entry, looked up): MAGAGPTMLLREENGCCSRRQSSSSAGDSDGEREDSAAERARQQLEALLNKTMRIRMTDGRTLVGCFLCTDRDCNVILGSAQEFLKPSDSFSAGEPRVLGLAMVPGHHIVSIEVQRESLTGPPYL
Sequence of UniProt Q9H3P2 (Q9H3P2 whole entry, looked up): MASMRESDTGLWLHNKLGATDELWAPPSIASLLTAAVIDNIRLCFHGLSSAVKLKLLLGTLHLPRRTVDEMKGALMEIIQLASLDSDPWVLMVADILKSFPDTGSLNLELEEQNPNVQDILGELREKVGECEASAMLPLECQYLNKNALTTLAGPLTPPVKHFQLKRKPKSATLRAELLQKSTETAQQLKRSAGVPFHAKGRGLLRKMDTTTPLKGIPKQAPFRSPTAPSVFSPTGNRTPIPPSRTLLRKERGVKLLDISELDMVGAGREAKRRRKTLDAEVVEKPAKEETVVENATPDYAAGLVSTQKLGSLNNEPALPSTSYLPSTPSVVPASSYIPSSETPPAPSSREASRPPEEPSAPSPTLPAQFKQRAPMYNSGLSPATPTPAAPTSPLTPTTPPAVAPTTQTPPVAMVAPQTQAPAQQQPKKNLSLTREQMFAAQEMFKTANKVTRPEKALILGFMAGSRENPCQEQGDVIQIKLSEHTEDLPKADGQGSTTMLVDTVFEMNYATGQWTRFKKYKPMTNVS
Sequence of UniProt Q9Y314 (Q9Y314 whole entry, looked up): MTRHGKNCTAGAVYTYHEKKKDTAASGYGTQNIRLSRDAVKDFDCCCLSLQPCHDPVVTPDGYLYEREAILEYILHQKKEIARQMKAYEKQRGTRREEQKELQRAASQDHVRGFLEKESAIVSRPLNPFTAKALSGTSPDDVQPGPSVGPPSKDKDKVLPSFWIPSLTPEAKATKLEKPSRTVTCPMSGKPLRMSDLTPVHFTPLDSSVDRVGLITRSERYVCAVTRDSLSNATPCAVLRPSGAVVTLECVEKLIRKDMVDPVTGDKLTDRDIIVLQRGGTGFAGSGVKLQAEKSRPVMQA
Sequence of UniProt O75251 (O75251 whole entry, looked up): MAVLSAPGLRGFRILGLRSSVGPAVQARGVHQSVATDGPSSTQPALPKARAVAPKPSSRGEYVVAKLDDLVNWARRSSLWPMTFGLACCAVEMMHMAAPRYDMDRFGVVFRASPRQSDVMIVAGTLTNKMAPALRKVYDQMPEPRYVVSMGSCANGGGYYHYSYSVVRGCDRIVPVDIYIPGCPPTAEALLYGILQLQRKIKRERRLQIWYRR
Sequence of UniProt P68402 (P68402 whole entry, looked up): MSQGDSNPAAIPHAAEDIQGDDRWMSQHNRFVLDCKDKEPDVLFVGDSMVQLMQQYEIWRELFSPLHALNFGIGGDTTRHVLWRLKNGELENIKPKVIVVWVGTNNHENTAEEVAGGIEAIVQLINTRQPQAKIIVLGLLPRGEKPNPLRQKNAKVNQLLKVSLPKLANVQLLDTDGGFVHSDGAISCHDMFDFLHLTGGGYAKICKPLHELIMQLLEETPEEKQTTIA
Sequence of UniProt O75323 (O75323 whole entry, looked up): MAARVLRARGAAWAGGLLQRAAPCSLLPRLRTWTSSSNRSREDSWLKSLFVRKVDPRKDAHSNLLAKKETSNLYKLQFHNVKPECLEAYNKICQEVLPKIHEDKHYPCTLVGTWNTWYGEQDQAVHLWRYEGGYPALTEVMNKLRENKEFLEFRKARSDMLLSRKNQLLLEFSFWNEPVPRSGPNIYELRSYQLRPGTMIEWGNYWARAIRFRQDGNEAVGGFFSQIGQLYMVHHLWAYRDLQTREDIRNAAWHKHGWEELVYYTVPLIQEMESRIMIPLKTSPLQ
Sequence of UniProt Q96MF7 (Q96MF7 whole entry, looked up): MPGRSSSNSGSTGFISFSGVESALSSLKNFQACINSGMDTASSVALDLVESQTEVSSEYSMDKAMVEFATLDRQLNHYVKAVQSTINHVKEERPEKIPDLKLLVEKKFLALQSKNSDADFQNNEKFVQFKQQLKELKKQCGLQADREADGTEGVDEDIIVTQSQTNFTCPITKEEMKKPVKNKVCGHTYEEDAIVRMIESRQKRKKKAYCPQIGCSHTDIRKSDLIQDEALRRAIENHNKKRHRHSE
Sequence of UniProt P40261 (P40261 whole entry, looked up): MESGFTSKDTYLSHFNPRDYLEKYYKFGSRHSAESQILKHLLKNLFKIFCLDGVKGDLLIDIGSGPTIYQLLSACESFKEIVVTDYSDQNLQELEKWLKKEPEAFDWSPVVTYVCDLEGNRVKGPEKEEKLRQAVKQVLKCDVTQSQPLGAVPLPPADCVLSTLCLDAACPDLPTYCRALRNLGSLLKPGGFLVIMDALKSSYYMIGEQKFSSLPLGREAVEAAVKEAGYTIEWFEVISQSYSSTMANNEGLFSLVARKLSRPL
Sequence of UniProt Q86WC4 (Q86WC4 whole entry, looked up): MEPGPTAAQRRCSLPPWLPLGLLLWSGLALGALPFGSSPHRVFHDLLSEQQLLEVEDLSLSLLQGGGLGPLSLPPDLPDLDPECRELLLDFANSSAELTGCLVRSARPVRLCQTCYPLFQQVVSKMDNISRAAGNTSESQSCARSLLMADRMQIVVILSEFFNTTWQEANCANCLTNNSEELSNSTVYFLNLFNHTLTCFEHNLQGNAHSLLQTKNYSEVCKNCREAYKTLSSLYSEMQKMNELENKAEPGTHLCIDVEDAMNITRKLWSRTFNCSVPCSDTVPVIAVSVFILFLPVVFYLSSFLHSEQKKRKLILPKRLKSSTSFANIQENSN
Sequence of UniProt Q9NZT2 (Q9NZT2 whole entry, looked up): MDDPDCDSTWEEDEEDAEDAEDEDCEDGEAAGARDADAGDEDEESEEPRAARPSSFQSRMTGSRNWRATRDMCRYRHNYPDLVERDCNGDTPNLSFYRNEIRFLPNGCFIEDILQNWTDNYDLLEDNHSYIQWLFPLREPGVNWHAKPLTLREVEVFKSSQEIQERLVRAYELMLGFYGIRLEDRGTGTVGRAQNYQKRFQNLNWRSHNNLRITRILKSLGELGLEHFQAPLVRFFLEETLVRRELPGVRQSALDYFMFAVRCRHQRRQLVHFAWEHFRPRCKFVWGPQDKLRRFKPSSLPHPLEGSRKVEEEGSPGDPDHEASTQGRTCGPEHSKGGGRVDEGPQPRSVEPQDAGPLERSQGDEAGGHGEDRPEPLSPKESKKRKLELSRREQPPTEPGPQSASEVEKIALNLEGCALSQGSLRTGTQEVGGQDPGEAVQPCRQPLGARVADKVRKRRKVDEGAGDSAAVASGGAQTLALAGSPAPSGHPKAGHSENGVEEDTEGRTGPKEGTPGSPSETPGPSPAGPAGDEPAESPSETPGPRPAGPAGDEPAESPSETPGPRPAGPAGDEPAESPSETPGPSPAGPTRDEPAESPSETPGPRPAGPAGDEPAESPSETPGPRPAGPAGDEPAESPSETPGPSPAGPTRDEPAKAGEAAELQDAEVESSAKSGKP

| Target | log2 fold change [1] | log2 fold change (volasertib) | log2 fold change [2] | log2 fold change (epoxomicin) | log2 fold change [3] | log2 fold change [4] | log2 fold change [5] | log2 fold change (rosiglitazone) | log2 fold change [6] | log2 fold change [7] | log2 fold change (saracatinib) | log2 fold change (sotrastaurin) | log2 fold change (alvocidib) | log2 fold change (Tubastatin A) | log2 fold change [8] | log2 fold change (defactinib) | log2 fold change (rucaparib) | log2 fold change [9] | log2 fold change (encorafenib) | log2 fold change [10] |
| --- | --- | --- | --- | --- | --- | --- | --- | --- | --- | --- | --- | --- | --- | --- | --- | --- | --- | --- | --- | --- |
| NIPSNAP2 (UniProt O75323) | 0.043 | 0.009 | -0.003 | 0.07 | 0.009 | -0.115 | -0.041 | 0.005 | -0.083 | 0.028 | -0.017 | -0.082 | 0.031 | -0.019 | 0.104 | -0.003 | -0.085 | -0.08 | -0.028 | 0.033 |
| NNMT (UniProt P40261) | 0.003 | -0.197 | 0.023 | 0.039 | 0.017 | -0.068 | -0.042 | 0.007 | -0.025 | -0.152 | -0.041 | 0.01 | -0.087 | -0.081 | 0.016 | 0.004 | -0.078 | 0.021 | -0.021 | 0.038 |
| NDUFS7 (UniProt O75251) | -0.043 | -0.042 | 0.003 | -0.007 | -0.009 | -0.005 | 0.012 | 0.053 | -0.029 | -0.327 (active) | -0.047 | 0.014 | -0.011 | -0.001 | -0.038 | -0.016 | -0.004 | -0.048 | 0.024 | 0.002 |
| PAFAH1B2 (UniProt P68402) | 0.002 | 0.064 | 0.036 | 0.102 | 0.018 | -0.087 | -0.009 | 0 | -0.037 | -0.016 | -0.016 | 0.097 | 0.031 | -0.058 | -0.029 | 0.022 | 0.037 | 0.078 | -0.006 | -0.026 |
| NDUFB10 (UniProt O96000) | -0.008 | 0.056 | -0.007 | 0.001 | 0 | 0.03 | -0.005 | 0.013 | -0.043 | -0.237 (active) | -0.027 | 0.008 | -0.013 | -0.022 | -0.012 | -0.016 | 0.012 | -0.004 | -0.005 | -0.029 |
| NOSIP (UniProt Q9Y314) | -0.373 | -1.06 (active) | 0.151 | 0.104 | -0.129 | -0.017 | 0.196 | 0.052 | 0.109 | 0.097 | -0.045 | -0.28 | -0.098 | 0.199 | 0.05 | -0.199 | 0.003 | -0.106 | 0.181 | -0.182 |
| NELFA (UniProt Q9H3P2) | -0.4 | -0.868 (active) | 0.341 | 0.053 | -0.105 | -0.139 | 0.16 | 0.048 | -0.051 | 0.006 | 0.004 | -0.023 | -0.193 | 0.216 | 0.078 | -0.094 | 0.261 | -0.014 | -0.039 | -0.213 |
| NEU1 (UniProt Q99519) | -0.184 | -0.501 (active) | 0.059 | 0.113 | -0.04 | 0.052 | 0.012 | 0.032 | 0.015 | -0.079 | -0.044 | 0 | -0.033 | 0.028 | -0.113 | -0.011 | -0.012 | -0.011 | -0.012 | -0.019 |
| NAA38 isoform 2 (UniProt Q9BRA0) | -0.045 | -0.017 | -0.025 | 0.029 | 0.265 (active) | -0.127 | -0.026 | 0.017 | -0.095 | 0.064 | -0.02 | 0.009 | -0.108 | 0.081 | -0.044 | -0.101 | 0.023 | 0.044 | 0.022 | -0.058 |
| OGFR (UniProt Q9NZT2) | 0.026 | -0.103 | 0.167 | -0.076 | 0.018 | -0.041 | 0.142 | 0.007 | -0.027 | -0.134 | -0.044 | -0.146 | -0.04 | 0.089 | -0.028 | -0.094 | 0.132 | 0.009 | 0.031 | -0.154 |
| OGFOD1 (UniProt Q8N543) | 0.049 | 0.038 | -0.025 | 0.042 | 0.007 | -0.013 | -0.022 | 0.059 | -0.022 | -0.051 | 0.007 | 0.024 | -0.026 | -0.163 | 0.012 | -0.027 | -0.051 | -0.028 | -0.028 | 0.041 |
| NHLRC2 (UniProt Q8NBF2) | 0.024 | 0.029 | -0.026 | -0.06 | -0.037 | -0.109 | 0.003 | 0.01 | -0.064 | -0.272 (active) | -0.026 | 0.039 | -0.037 | -0.072 | -0.055 | -0.039 | -0.016 | 0.059 | -0.045 | 0.146 |
| OSTM1 (UniProt Q86WC4) | -0.216 | -0.169 | 0.058 | 0.107 | -0.12 | -0.215 | -0.072 | 0.004 | 0.035 | -0.064 | -0.038 | 0.007 | 0.001 | 0.031 | 0.19 | -0.048 | -0.015 | -0.086 | 0.022 | 0.002 |
| NSMCE2 (UniProt Q96MF7) | 0.072 | -0.032 | -0.003 | -0.089 | 0.025 | 0.079 | -0.007 | 0.119 | 0.059 | 0.397 (active) | -0.019 | -0.095 | -0.004 | 0 | 0.031 | -0.06 | 0.076 | -0.076 | -0.001 | 0.025 |
| NCKAP1 isoform 2 (UniProt Q9Y2A7) | 0.002 | -0.25 (active) | 0.031 | 0.01 | -0.003 | -0.036 | 0.043 | 0.011 | -0.042 | -0.027 | 0.02 | -0.031 | -0.06 | 0.027 | 0.006 | -0.071 | -0.022 | 0.019 | 0 | -0.007 |
| NA, A0A0B4J2A0 | -0.163 | -0.036 | 0.008 | 0.11 | -0.04 | -0.055 | -0.004 | 0.049 | -0.078 | -0.101 | 0.007 | 0.044 | -0.058 | -0.058 | -0.077 | -0.051 | -0.005 | -0.022 | -0.003 | -0.037 |
